In PubChem BioAssay (EPA / NIEHS):
Active and inactive are the calls of the source. How the source made its calls: active means hit-call score of the fitted dose curve at least 0.9, where 1 is the maximum; inactive means score below 0.9.

Experiment: APR_HepG2_MitoMembPot_72hr: Apredica 72-hour HepG2 Assay for Mitochondrial Membrane Potential (AID 2282917)
Settings: imaging, actives raise or lower the signal
Protocol: APR_HepG2_72hr is a cell-based, multiplexed-readout assay that uses HepG2, a human liver cell line, with measurements taken at 72 hours after chemical dosing in a 384-well plate.APR_HepG2_MitoMembPot_72hr is one of 10 assay component(s) measured or calculated from the APR_HepG2_72hr assay. It is designed to make measurements of dye binding, a form of membrane potential reporter, as detected with fluorescence intensity signals by HCS Fluorescent Imaging technology.Data from the assay component APR_HepG2_MitoMembPot_72hr was analyzed into 1 assay endpoint. This assay endpoint, APR_HepG2_MitoMembPot_72hr, was analyzed with bidirectional fitting relative to DMSO as the negative control and baseline of activity. Using a type of membrane potential reporter, gain or loss-of-signal activity can be used to understand changes in the signaling. Furthermore, this assay endpoint can be referred to as a primary readout, because this assay has produced multiple assay endpoints where this one serves a signaling function. To generalize the intended target to other relatable targets, this assay endpoint is annotated to the cell morphology intended target family, where the subfamily is organelle conformation.
Cells were treated with dimethyl sulfoxide (DMSO) as a solvent control at a final concentration of 0.5% v/v or with compounds in DMSO with a resulting final DMSO concentration of 0.5% v/v. Compound treatment was done at concentrations of 0.39, 0.78, 1.56, 3.12, 6.24, 12.5, 25, 50, 100, and 200 uM in duplicate on each plate. Cells were treated with compounds for 1, 24, or 72 hr. Carbonyl […] m-chloro-phenylhydrazone (CCCP) and taxol were used as positive controls for mitochondrial function and cytoskeletal stability, respectively; DMSO served as the negative control for this experiment. Cells were fixed by the direct addition of 50 uL formaldehyde in Hank's Balanced Salt Solution (HBSS) to a final concentration of 3.7%. After incubation in the fixation medium for 30 min at room temperature (293-298 K), cells were rinsed twice with HBSS and treated with cell permeabilization buffer (16 uL of 0.5% Triton X-100) for 10 min at room temperature (293-298 K) before labeling. For mitochondrial membrane potential and mitochondrial measurements, pre-fixed cells were incubated with 50 uL of MitoTracker Red CMXRos (Invitrogen) at a concentration of 250 nM for 30 min before fixation. In the remaining cases, post-fixed cells were labeled by incubation with a multiplexed mixture of primary antibodies in HBSS for 60 min at room temperature (293-298 K) to detect immunoreactivity of c-Jun (1:500), phospho-histone H3 (1:100), phospho-histone H2A.x (1:200), p53 (1:400), alpha-tubulin (1:200) and Hoechst 33342 (2 ug/mL). Cells were labeled for multiplexed imaging on two separate plates: a) Hoechst 33342, MitoTracker Red, phospho-histone H3, and alpha-tubulin, and b) Hoechst 33342, phospho-histone H2A.x, and c-Jun. A final rinse with HBSS (50 uL) was performed before analysis. The primary and secondary antibodies for the proteins were phospho-histone H3 (rabbit anti-phospho-histone H3 and FITC-donkey anti-rabbit IgG), phospho-histone H2A.x (mouse anti-phospho-histone H2A.x and FITC-donkey anti-mouse IgG), c-Jun (rabbit anti-phospho-c-Jun and Cy3-donkey anti-rabbit IgG), p53 (sheep anti-p53 and Cy5-donkey anti-sheep IgG), alpha-tubulin (mouse anti-alpha-tubulin and Cy5-donkey anti-mouse IgG). These antibodies are available as the CellCiphr HepG2 assay kit (Millipore).Digital images of each well were captured using a Cellomics ArrayScan VTI (Thermo Scientific Cellomics) (0.8 NA objective, 0.63x optical coupler, and XF-93 filter set) at 20x magnification. The images were acquired using the autofocus feature of the ArrayScan instrument, which entails the following steps. First, the camera focuses on channel 1 (Hoechst 33342), where nuclei are identified. Second, a Z offset of 1 um is used for capturing mitochondria (MitoTracker Red). […]

Compound | outcome | AC50
COc1ccc2c(c1)c(CC(=O)O)c(C)n2C(=O)c1ccc(Cl)cc1 | inactive | –
CC(=O)OC/C=C(\C)CCC=C(C)C | inactive | –
Cc1ccc(Cl)cc1 | inactive | –
Cc1ccc(N(C)C)cc1 | inactive | –
COCCOC[C@H](CC1(C(=O)NC2CCC(C(=O)O)CC2)CCCC1)C(=O)Oc1ccc2c(c1)CCC2 (stereo not given in full) | inactive | –
Cc1ccccc1Cl | inactive | –
COc1cccc2c1C(=O)c1c(O)c3c(c(O)c1C2=O)C[C@@](O)(C(=O)CO)C[C@@H]3O[C@H]1C[C@H](N)[C@H](O)[C@H](C)O1 | inactive | –
COC(=O)c1ccc(O)cc1 | inactive | –
CN[C@H]1CC[C@@H](c2ccc(Cl)c(Cl)c2)c2ccc(S(N)(=O)=O)cc21 | inactive | –
CC=Cc1ccc(O)c(OC)c1 | inactive | –
CNC(=O)[C@H]1O[C@@H](n2cnc3c(NCc4cc(Cl)ccc4OCc4cc(C)no4)ncnc32)[C@H](O)[C@@H]1N | inactive | –
NC(=O)Cn1c(=O)cc(CCN2CCN(c3nccc4sccc34)CC2)c2ccc(F)cc21 | inactive | –
CCCCCCCCCCCCCCCCCC(=O)O | inactive | –
FC(F)(F)C(F)(F)C(F)(F)C(F)(F)C(F)(F)C(F)(F)CCI | inactive | –
Cc1nc(C)nc(N2C[C@@H](C)N(c3ccnc([C@@H](C)O)n3)[C@@H](C)C2)n1 | inactive | –
Cc1c(C(=O)O)c(O)cc2c1C(=O)c1c(O)c([C@@H]3O[C@H](CO)[C@@H](O)[C@H](O)[C@H]3O)c(O)c(O)c1C2=O | – | 40.9 µM (active)
CC1(C)CC(N=C=O)CC(C)(CN=C=O)C1 (stereo not given) | inactive | –
O=C(OCCCCCOC(=O)c1ccccc1)c1ccccc1 | inactive | –
CCCCCCC(=O)OCC | inactive | –
NS(=O)(=O)c1cc2c(cc1Cl)NCNS2(=O)=O | inactive | –

Compound | outcome | AC50
CCOc1ccc2c(c1)C(C)=CC(C)(C)N2 | inactive | –
CCOC(=O)C(C)(C)Oc1ccc(Cl)cc1 | inactive | –
COCCOCCOC | inactive | –
CNCc1cc(F)ccc1Oc1ccc(Cl)c(Cl)c1 | inactive | –
c1cc(-c2ccncc2)ccn1 | inactive | –
CN1CCN(Cc2cc(-c3ccc4[nH]c(=O)oc4c3)co2)[C@@H](c2ccc(F)cc2)C1 | – | 66.8 µM (active)
CCOC(=O)CCC(=O)OCC | inactive | –
O=c1[nH]cc(F)c(=O)[nH]1 | inactive | –
CCCCCCCCCCO | inactive | –
CCCCCCCCCCC | inactive | –
C[Si]1(C)O[Si](C)(C)O[Si](C)(C)O[Si](C)(C)O1 | inactive | –
CCCCCCOCCO | inactive | –
Nc1ccc2c(c1)C(=O)c1ccccc1C2=O | inactive | –
Clc1cc(Cl)c(Cl)cc1Cl | inactive | –
O=C(N[C@@H](Cc1ccccc1)[C@@H](O)C(=O)N1C[C@@H](O)[C@@H](O)C1)c1cc2cc(Cl)ccc2[nH]1 | – | 97.2 µM (active)
COc1cc(C=O)ccc1O | inactive | –
Cc1ccc2ncccc2c1 | inactive | –
CCNc1cccc(C)c1 | inactive | –
O=C(O)Cc1ccccc1Nc1c(Cl)cccc1Cl | inactive | –
Cc1cccc([N+](=O)[O-])c1C | inactive | –
